Data as given in the OligoGym collection.

These sequences were tested against GEMIN6 (assay: pooled miR-30 sensor sort-seq; sequence = guide strand). Details: shRNA.
Also: reference of the scale not given here.

Sequence	sensor-assay potency score (higher = more potent)
TTCTCTCTTCCAGATCCTCTGG	-0.645
TATACTCATTCTTCTCACTGGC	0.16
TTGTAAATGTAATCTTGCCATT	-1.2
ATAATCTCATTAGAGCTGCTGC	-0.457
ATTCCGGTCACAGACATGCTGC	-1.04
TAAAATATAGTCTTTTTCTATC	-1.26

The sequences below were run against GFPT2 in the same assay as above. Details: shRNA.

Sequence	sensor-assay potency score (higher = more potent)
TTCGTGATTATTCCCATCGATC	-1.22
TTGGTTTCAAAATTCACCCGAC	0.408
TTGACCAGCTGAATGTGTCTTT	0.14
TTTGTAGTGAAATTCGGTCTTC	0.0421
TAGTATTGAAAACTGATTCTGG	0.341
TTTAAAACTAACTCTAGTGTTG	-0.242
TTCTCCAGAGTGCACGTCCTGT	-0.972
ATCACTAGCAAGTTCAACCATC	-0.789
TTGACTTCGTGATTATTCCCAT	-0.191
TTGTCTTTTAAAACTAACTCTA	-0.437
TTTCTTGACCAGCTGAATGTGT	-0.609
TTTGTAAAGTTCTTCATCGAGA	-0.0624

The sequences below were run against GGH in the same assay as above. Details: shRNA.

Sequence	sensor-assay potency score (higher = more potent)
TTTCTCTGTAAGATCCAGCCTT	-0.286
TTGAAAAACTTCTTTAACTTTT	-0.924
AAATTCTGGAACATTCTGCTGT	0.666
ATACTGGATACTTATATCCTTC	-0.969
TGAACTGATAAATCAATGCTTT	-0.538
TAAGACATTGAAAAACTTCTTT	-0.164
TTTAACTTTTCATTCATTGTAA	0.207
TTCTCTGTAAGATCCAGCCTTA	-0.166
TTAATAAGCACTCTCCACTAAT	-1.04
TTAGCATAATCTGAGCGTCTGA	-0.339
TATTTCATAGTCTTTCTCTGTA	0.438
TTGACCTCCAGTGAAGTTCAGC	-0.539

The sequences below were run against GH2 in the same assay as above. Details: shRNA.

Sequence	sensor-assay potency score (higher = more potent)
AAGGTGTTGGAATAGACTCTGA	-0.802
TTCTTCAAACTCCTGATAGGTG	-0.633
TAGGTTAGATTTCTGCTGCGTT	0.0139
TCAAACTTGCTGTAGGACTGAT	0.205
TAGACGTTGCTGTCCGAGGCGC	-0.468
TTCTGCTGCGTTTTCACCCTGT	0.325
TAGACTCTGAGAAGCAGAGGGA	0.323
ATAGGTGTCATATGCCAGCTGG	-0.725
TTAAACTCCTGATAGGTGTCAT	-0.0284
TTGAGCAGTGCGTCATCGTTGT	0.36
